This is an account of results in PubChem BioAssay.

The structures appear in SMILES notation.

One experiment in a line: COS7 lysate on small-molecule microarray, probe aHis, 635 nm (AID 1123).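 Also: z-score combines 667nm fluorescence intensity with signal-to-noise per printed compound spot.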 The conditions noted are these: COS7 cell lysate, fluorescence, higher = more signal.
`O=C1O[C@H](c2ccccc2)[C@H](c2ccccc2)N2[C@H]1[C@@H](C(=O)NC[C@H](O)c1ccccc1)[C@]1(C(=O)Nc3ccc(C#CC4(O)CCCCCC4)cc31)[C@H]2c1ccccc1OCCO` displayed a composite z-score of 1.45. `C=C(/C(=C/C[C@@H](OC(=O)c1ccncc1)c1ccc(CO)o1)c1cc(C(=O)OC)ccc1OC)C(C)C` showed a composite z-score of 1.13. The compound `COc1ccc([Si](C)(C)[C@@H]2[C@@H](CCO)O[C@]3(C(=O)N(Cc4ccccc4)c4ccc(N(C=O)c5ccccc5)cc43)[C@H]2C)cc1` showed a composite z-score of 0.937. Same read-out and setting: the figure for `CCCCCCC#C[Si](O[C@H](c1ccccc1)c1cn([C@H](C)c2ccccc2)nn1)(C(C)C)C(C)C` is 0.19; for `[N-]=[N+]=NCc1ccccc1[C@@H]1OC(c2ccc(OCCCO)cc2)=N[C@]1(Cc1ccccc1)C(=O)O` it is 2.25. Regarding `CCCC[C@@H]1C[C@H]1[C@@H](NC(=O)c1ccccc1)c1ccc(-c2ccccc2)cc1`, the composite z-score stood at 1.17.

As for `Cc1ccc(S[C@]2(C(=O)NCCN3CCOCC3)CC(=O)N(C3CCCCC3)[C@@H]2c2ccc(CO)cc2)cc1`, the composite z-score turned out to be 1.83.

For the compound `CC(C)NC(=O)[C@@]1(c2ccc([N+](=O)[O-])cc2)CC(=O)N(C(C)C)[C@@H]1c1ccc(CO)cc1`, the composite z-score stood at 0.859. For the compound `C=CCN1Cc2ccccc2C[C@@]2(COC(c3ccc(OCCCO)cc3)=N2)C1=O`, the composite z-score came to 2.14. Turning to `COCCn1c(C(=O)N2CCCC2)cc2c1C[C@H]1CN(C(=O)c3ccccc3)[C@@](Cc3ccc(OC)cc3)(C(=O)OC)[C@@H]21`, the composite z-score turned out to be 2.11. Still for that read-out and setting: the figure for `C=C[C@@H](C)[C@@H](OC(=O)Nc1ccc(OC)cc1)c1ccc(O)c2ccccc12` is 0.516; for `COCCOC(=O)N1C(=O)[C@@]2(c3ccccc31)[C@H](C(=O)N1CCCCCCC1)[C@H]1C(=O)O[C@H](c3ccccc3)[C@H](c3ccccc3)N1[C@@H]2c1ccccc1OCCO` it is 3.32; for `COCCn1c(C(=O)N(C)C)cc2c1C[C@H]1CN(C(=O)c3ccccc3)[C@@](Cc3ccc(F)cc3)(C(=O)OC)[C@@H]21` it is 2.02.

Regarding `CC(C)N1C(=O)c2ccccc2[C@](C)(C(=O)NCCCN(C)C)[C@@H]1c1ccc(CO)cc1`, the composite z-score was 1.45. `O=C1C2C=CC(C(O)c3ccc(-c4ccccc4)s3)N(Nc3ccccc3F)C2C(=O)N1c1ccccc1` (stereo not given) came in with a composite z-score of 2.09. `CN1C(=O)C2C(C1=O)C1C=C(c3ccc(CO)cc3)C2C(C2CC2)N1Cc1sc2ccccc2c1Cl` (stereo not given) showed a composite z-score of 2.59. In turn, `CO[C@H]1O[C@H](CO)[C@@H](OC(=O)Nc2ccc3c(c2)OCO3)[C@H](OC(=O)Nc2ccc3c(c2)OCO3)[C@H]1OC(=O)Nc1ccc2c(c1)OCO2` showed a composite z-score of 2.73. For the compound `C=CC[C@]1(C(=O)NCCN2CCOCC2)N=C(c2ccc(OCCCO)cc2)O[C@H]1c1ccccc1N=[N+]=[N-]`, the composite z-score stood at 1.55.

For `C=CCNC(=O)[C@@H]1[C@H]2C(=O)O[C@H](c3ccccc3)[C@H](c3ccccc3)N2[C@H](c2ccccc2OCCO)[C@@]12C(=O)N(C(=O)OCCOC)c1ccc(C#CCC(C(=O)OC)C(=O)OC)cc12`, the composite z-score is 3.05. `CC(C)[C@H]1COC(=O)N1C(=O)[C@H]1[C@@H](c2ccccc2)N(c2ccccc2)O[C@@H]1C` displayed a composite z-score of 0.409. Still for that read-out and setting: under `O=C1O[C@@H](c2ccccc2)[C@@H](c2ccccc2)N2[C@@H](c3ccc(O)cc3)[C@]3(C(=O)Nc4ccc(C#CCCO)cc43)[C@@H](C(=O)O)[C@H]12` stands 2.34; under `Cc1ccc(S[C@]2(C(=O)NCCCN(C)C)CC(=O)N(C(C)C)[C@@H]2c2ccc(CO)cc2I)cc1`, 1.23. For the compound `Cc1ccc(N2C(=O)c3ccccc3[C@](C)(C(=O)NCCN3CCOCC3)[C@@H]2c2ccc(CO)cc2)nc1`, the composite z-score was -0.0207. On to `COC(=O)C(CC#Cc1ccc2c(c1)[C@]1(C(=O)N2)[C@H](C(=O)N2CCCCCCC2)[C@H]2C(=O)O[C@H](c3ccccc3)[C@H](c3ccccc3)N2[C@@H]1c1ccccc1OCCO)C(=O)OC`, for which the composite z-score stood at 5.41.

A further experiment can be described thus: compound binding in COS7 lysate, probe aLAP1, primary screen, cell lysate, small-molecule microarray (AID 1124).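 Also: lysate comes from COS7 cells expressing LAP1 and is applied at 0.3 µg/mL; score merges spot fluorescence near 667 nm with signal-to-noise over triplicate slides.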 The conditions noted are these: probe aLAP1, fluorescence, higher = more signal.
For `Oc1ccc2cc[n+](Cc3cccc(OC(F)(F)F)c3)cc2c1`, the composite z-score came out at 0.0966. The same measure, in the same setting: the figure for `CC1CC/C=C\[C@H]2OC34C=CCN(CCN5CCOCC5)C(=O)[C@H]3N(CCCCCO)C(=O)[C@@H]4C2C(=O)O1` (stereo not given in full) is -0.653; for `C=C(C(=O)CC[C@@H](OC(=O)c1cccnc1)c1ccc(CO)o1)C(C)C` it is 0.697. The same measure, in the same setting: under `C=CCC(OC(C)=O)[C@@H]1[C@@H](N(Cc2cc3ccccc3o2)C(=O)c2cccc3ccccc23)c2cc(OCCCO)ccc2N1C(=O)Cc1ccc(OC)cc1` (stereo not given in full) stands -0.0685.

On to `C=CCN1C(=O)[C@]2(COC(c3ccc(OCCCO)cc3)=N2)Cc2ccccc21`, for which the composite z-score was 1.11.

`O=C(NCc1ccccc1)[C@@H]1c2ccccc2C(=O)N(C2CCCCC2)[C@H]1c1ccc(CO)cc1` had a composite z-score of 1.78.

As for `[N-]=[N+]=NCc1ccccc1C[C@@]1(C(=O)NCc2ccccc2)N=C(c2ccc(OCCCO)cc2)O[C@@H]1c1ccccc1CN=[N+]=[N-]`, the composite z-score amounted to 0.745.

Take `CCOC(=O)C=Cc1cccc(OC)c1O`: the composite z-score is -0.15. Consider `CN(C)CCCC[C@@H]1NC(=O)[C@H]2C[C@@H](C(=O)NCCCCCNC(=O)CS)[C@@H](c3ccc(O)cc3)N2C1=O`, for which the composite z-score is -0.733.

Compound `COC(=O)[C@@]1(Cc2ccccc2)[C@H]2c3cc(C(=O)N(C)C)n(Cc4cc(F)c(F)c(F)c4)c3C[C@H]2CN1C(=O)c1ccccc1` yielded a composite z-score of 0.525.

For `C=C(C)[C@@H]1CC=C(C(O)C2C=CC3C(=O)N(Cc4ccccc4)C(=O)C3N2n2cnnc2)CC1` (stereo not given in full), the composite z-score is -0.24. With `O=C(NCCN1CCOCC1)[C@@H]1c2ccccc2C(=O)N(Cc2cc(F)cc(C(F)(F)F)c2)[C@H]1c1ccc(CO)cc1`, the composite z-score was -0.062. Compound `O=C1O[C@H](c2ccccc2)[C@H](c2ccccc2)N2[C@H]1[C@@H](C(=O)NC[C@H](O)c1ccccc1)[C@]1(C(=O)Nc3ccc(C#CC4(O)CCCCCC4)cc31)[C@H]2c1ccccc1OCCO` had a composite z-score of 1.29.

In the case of `C=C(/C(=C/C[C@@H](OC(=O)c1ccncc1)c1ccc(CO)o1)c1cc(C(=O)OC)ccc1OC)C(C)C`, the composite z-score turned out to be 0.812. Turning to `COc1ccc([Si](C)(C)[C@@H]2[C@@H](CCO)O[C@]3(C(=O)N(Cc4ccccc4)c4ccc(N(C=O)c5ccccc5)cc43)[C@H]2C)cc1`, the composite z-score came to 0.719. Still for that read-out and setting: under `CCCCCCC#C[Si](O[C@H](c1ccccc1)c1cn([C@H](C)c2ccccc2)nn1)(C(C)C)C(C)C` stands -0.164. For `[N-]=[N+]=NCc1ccccc1[C@@H]1OC(c2ccc(OCCCO)cc2)=N[C@]1(Cc1ccccc1)C(=O)O`, the composite z-score was -0.324.

For the compound `CCCC[C@@H]1C[C@H]1[C@@H](NC(=O)c1ccccc1)c1ccc(-c2ccccc2)cc1`, the composite z-score was -0.146. In turn, `Cc1ccc(S[C@]2(C(=O)NCCN3CCOCC3)CC(=O)N(C3CCCCC3)[C@@H]2c2ccc(CO)cc2)cc1` displayed a composite z-score of 0.437. `CC(C)NC(=O)[C@@]1(c2ccc([N+](=O)[O-])cc2)CC(=O)N(C(C)C)[C@@H]1c1ccc(CO)cc1`: the composite z-score came out at 0.723.

The compound `C=CCN1Cc2ccccc2C[C@@]2(COC(c3ccc(OCCCO)cc3)=N2)C1=O` displayed a composite z-score of 0.547. `COCCn1c(C(=O)N2CCCC2)cc2c1C[C@H]1CN(C(=O)c3ccccc3)[C@@](Cc3ccc(OC)cc3)(C(=O)OC)[C@@H]21` registered a composite z-score of 1.11. Take `C=C[C@@H](C)[C@@H](OC(=O)Nc1ccc(OC)cc1)c1ccc(O)c2ccccc12`: the composite z-score was -0.0028. On the same count and under the same terms, the figure for `COCCOC(=O)N1C(=O)[C@@]2(c3ccccc31)[C@H](C(=O)N1CCCCCCC1)[C@H]1C(=O)O[C@H](c3ccccc3)[C@H](c3ccccc3)N1[C@@H]2c1ccccc1OCCO` is 1.19; for `COCCn1c(C(=O)N(C)C)cc2c1C[C@H]1CN(C(=O)c3ccccc3)[C@@](Cc3ccc(F)cc3)(C(=O)OC)[C@@H]21` it is -0.0593; for `CC(C)N1C(=O)c2ccccc2[C@](C)(C(=O)NCCCN(C)C)[C@@H]1c1ccc(CO)cc1` it is 1.01. Take `O=C1C2C=CC(C(O)c3ccc(-c4ccccc4)s3)N(Nc3ccccc3F)C2C(=O)N1c1ccccc1` (stereo not given): the composite z-score was determined as 0.335. In turn, `CN1C(=O)C2C(C1=O)C1C=C(c3ccc(CO)cc3)C2C(C2CC2)N1Cc1sc2ccccc2c1Cl` (stereo not given) displayed a composite z-score of 0.74. `CO[C@H]1O[C@H](CO)[C@@H](OC(=O)Nc2ccc3c(c2)OCO3)[C@H](OC(=O)Nc2ccc3c(c2)OCO3)[C@H]1OC(=O)Nc1ccc2c(c1)OCO2` displayed a composite z-score of 0.804. In the case of `C=CC[C@]1(C(=O)NCCN2CCOCC2)N=C(c2ccc(OCCCO)cc2)O[C@H]1c1ccccc1N=[N+]=[N-]`, the composite z-score was 0.811. For `C=CCNC(=O)[C@@H]1[C@H]2C(=O)O[C@H](c3ccccc3)[C@H](c3ccccc3)N2[C@H](c2ccccc2OCCO)[C@@]12C(=O)N(C(=O)OCCOC)c1ccc(C#CCC(C(=O)OC)C(=O)OC)cc12`, the composite z-score is 1.33. Consider `CC(C)[C@H]1COC(=O)N1C(=O)[C@H]1[C@@H](c2ccccc2)N(c2ccccc2)O[C@@H]1C`, for which the composite z-score was -0.066. Still for that read-out and setting: under `O=C1O[C@@H](c2ccccc2)[C@@H](c2ccccc2)N2[C@@H](c3ccc(O)cc3)[C@]3(C(=O)Nc4ccc(C#CCCO)cc43)[C@@H](C(=O)O)[C@H]12` stands 0.734.

`Cc1ccc(S[C@]2(C(=O)NCCCN(C)C)CC(=O)N(C(C)C)[C@@H]2c2ccc(CO)cc2I)cc1` registered a composite z-score of 0.693. As for `Cc1ccc(N2C(=O)c3ccccc3[C@](C)(C(=O)NCCN3CCOCC3)[C@@H]2c2ccc(CO)cc2)nc1`, the composite z-score is 0.0322.

Compound `COC(=O)C(CC#Cc1ccc2c(c1)[C@]1(C(=O)N2)[C@H](C(=O)N2CCCCCCC2)[C@H]2C(=O)O[C@H](c3ccccc3)[C@H](c3ccccc3)N2[C@@H]1c1ccccc1OCCO)C(=O)OC` showed a composite z-score of 1.58.
